Compound activity (PubChem)
YB-1 expr inh – YB-1 expression inhibition; U2OS, qRT-PCR YB-1 vs CDIP delta delta Cp, 16 h; hits give high values; zero = DMSO, each unit about twofold; delta delta Cp (YB-1 minus CDIP) (test concentration not listed); 30,000 compounds, 0.37% hits; AID 434959;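 active = delta delta Cp rounded down to an integer at or above 3, about 3 SD of DMSO wells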;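 also: higher means less YB-1 transcript or more CDIP transcript relative to DMSO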
ROS inducer – inducers of reactive oxygen species in cancer cells; U2OS ROS induction, H2DCF-DA fluorescence; 46,000 compounds, 2% hits; ROS induction (% of piperlongumine), % at 10 µM; in the data active = ROS induction above about 79%, passing the limit was not always enough;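 also: 0% = DMSO vehicle median and 100% = reference compound median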
An asterisk follows results filed as active; . = no result shown. Most compounds without a hit are left out; they make up all but 2.1% or so of the library.

SMILES | YB-1 expr inh | ROS inducer
c1ccc(CCCN2CCN(CCOC(c3ccccc3)c3ccccc3)CC2)cc1 | 22* | 23
C[C@H]1O[C@@H](O[C@H]2[C@@H](O)C[C@H](O[C@H]3[C@@H](O)C[C@H](O[C@H]4CC[C@@]5(C)[C@H](CC[C@@H]6[C@@H]5CC[C@]5(C)[C@@H](C7=CC(=O)OC7)CC[C@]65O)C4)O[C@@H]3C)O[C@@H]2C)C[C@H](O)[C@@H]1O | 0.021 | 114*
CC(C)c1cc2c(cc1O)[C@@]1(C)C[C@@H](O)CC(C)(CO)C1CC2 (some centres not stated) | -0.14 | -1
CC1(C)C(=O)C=C[C@@]2(C)C1C(=O)C(=O)[C@]1(C)C2CC[C@@]2(C)[C@H](c3ccoc3)C[C@H]3O[C@]321 (some centres not stated) | 0.45 | 179*
C=C(CO)C(=O)O[C@H]1C/C(C)=C\CC/C(CO)=C\[C@H]2OC(=O)C(=C)[C@H]12 | -8.4 | 73
C/C1=C/C(=O)O[C@@H]2C[C@@H](CC[C@H](C)/C=C\CC1)O[C@@](O)([C@@H]1CSC(=O)N1)C2 | 0.042 | 13
CCOC(=O)C1=C(N)Oc2c(c(=O)oc3ccccc23)C12C(=O)N(CC(=O)OC)c1ccccc12 (configuration not stated) | -0.56 | 97*
C=CC1C[N+]2([O-])CCC1CC2C(O)c1ccnc2ccccc12 (configuration not stated) | 0.5 | 2
C[C@@H]1CN([C@H](C)CO)C(=O)CCCn2nncc2CO[C@@H]1CN(C)C(=O)Oc1ccc2ccccc2c1 | -0.037 | 149*
C=C(CO)C(=O)O[C@H]1CC(=C)[C@@H]2C[C@H](O)C(=C)[C@@H]2[C@H]2OC(=O)C(=C)[C@@H]21 | 0.68 | 96*
CCOC(=O)C1=C(N)Oc2c(c(=O)oc3ccccc23)C1c1ccccc1 (configuration not stated) | . | -5
Clc1cccc(N2CCNCC2)c1 | 0.17 | -9
CC[C@@H]1/C=C\C=C\C[C@H](C)C(O)[C@](C)(O)C(=O)[C@H](C)C(O)[C@H](C)C(=O)[C@H](C)[C@@H](O)[C@H](C)/C=C/C(=O)O[C@H]2[C@@H](C)[C@@H](CC1)O[C@@]1(CC[C@@H](C)[C@@H](C[C@H](C)O)O1)[C@@H]2C (some centres not stated) | -0.57 | 133*
Cn1c(CCN)nc2ccccc21 | . | 16
CC(=O)OC[C@]12C[C@H](O)C(C)=C[C@H]1O[C@@H]1[C@H](O)[C@@H](OC(C)=O)[C@@]2(C)[C@]12CO2 | 1.2 | -2
C=CCN1C(=O)/C(=C/c2cc(C)n(-c3ccccn3)c2C)C(=O)NC1=S | -0.13 | 113*
COC(=O)C1=COC(C)C2CN3CCC4(C(=O)Nc5ccccc54)C3CC12 (configuration not stated) | -0.15 | 10
C[C@@H]1O[C@@H](O[C@H]2[C@H](O)[C@@H](O)[C@H](O[C@@H]3C=C4CC[C@@H]5C(CC[C@]6(C)[C@@H](c7ccc(=O)oc7)CC[C@]56O)[C@@]4(C)CC3)O[C@@H]2CO)[C@H](O)[C@H](O)[C@H]1O (some centres not stated) | -0.4 | 61
C[C@@H]1CN([C@@H](C)CO)C(=O)CCCn2nncc2CO[C@@H]1CN(C)C(=O)Oc1ccc2ccccc2c1 | 0.28 | 44
C/C1=C/[C@@H](C)C/C=C/[C@H]2[C@@H]3O[C@]3(C)[C@@H](C)[C@H]3[C@H](Cc4c[nH]c5ccccc45)NC(=O)[C@]32C(=O)/C=C\C(=O)[C@@H]1O | 0.48 | 47
O=C1NCN(c2ccccc2)C12CCN(CCCOc1ccc(F)cc1)CC2 | -0.085 | 0
C=C1[C@@H](C)[C@H]2[C@H](Cc3ccccc3)NC(=O)[C@]23OC(=O)/C=C\[C@H](O)CCC[C@@H](C)C/C=C/[C@H]3[C@@H]1O | 0.46 | -1
C/C=C\C(=O)O[C@@H]1C[C@H]2O[C@@H]3C=C(C)C(=O)C[C@]3(C)[C@]1(C)[C@]21CO1 | 0.98 | 6
C/C=C(/C)C(=O)O[C@H]1C(C)=C2[C@H]([C@@H]1OC(=O)CCCCC)[C@@](C)(OC(C)=O)C[C@H](OC(=O)CCC)[C@@]1(O)[C@H]2OC(=O)[C@@]1(C)O | . | 9
C[CH2][Hg][S]c1ccccc1C(=O)O | -0.6 | 136*
COc1cc[n+](OC(=O)N2CCCCC2)c(C)c1 | . | -5
CNc1ccccc1C(=O)O | 0.2 | 6
